Reference: PubChem BioAssay AID1159580 (chemical genetic matrix, 2015)
Values joined by “and” are separate entries in the source; they are usually repeats but may differ in a detail not shown here. Identical values can stand only once. Among all 5,500 compounds or so, about 2,000 (36%) were called active. Roughly 18% stayed inconclusive and do not appear here. Cut-off read from the data, not from the text of the source: active = normalized growth mostly below about 0.91 (no sharp cut-off); inconclusive = no clear call, values can overlap the other calls; inactive = mostly above about 0.92. The list shows a part of the results.

Assay: chemical genetic growth profiling, strain panel (AID 1159580);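 note: tested at 20 µM; growth read once vehicle control cultures reached saturation at 30 °C; 1 = growth at the plate median or of vehicle wells; lower values mean less growth of the strain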
Settings: S. cerevisiae deletion strains, growth OD

Measured: normalized growth

C[C@@H]1O[C@@H](OC[C@H]2OC(Oc3c(-c4ccc(OCCO)c(OCCO)c4)oc4cc(OCCO)cc(O)c4c3=O)[C@H](O)[C@@H](O)[C@@H]2O)[C@H](O)[C@H](O)[C@H]1O (stereo not given in full)
inactive: locus YAL013W, strain DEP1, hits give low values 0.994 | locus YAL021C, strain ccr4, hits give low values 0.972 | locus YAL026C, strain drs2, hits give low values 0.973 | locus YAL030W, strain snc1, hits give low values 0.946 | locus YBL061C, strain skt5, hits give low values 0.974 | locus YBR009C, strain hhf1, hits give low values 0.981 | locus YBR021W, strain FUR4, hits give low values 1.02 | locus YBR023C, strain chs3, hits give low values 0.956 | locus YBR171W, strain sec66, hits give low values 0.945 | locus YBR229C, strain ROT2, hits give low values 0.961 | locus YBR231C, strain swc5, hits give low values 0.962 | locus YBR279W, strain paf1, hits give low values 0.967 | locus YCL011C, strain gbp2, hits give low values 0.952 | locus YCL016C, strain dcc1, hits give low values 0.984 | locus YCL029C, strain bik1, hits give low values 1.01 | locus YCL061C, strain MRC1, hits give low values 0.973 | locus YCL069W, strain vba3, hits give low values 0.966 | locus YCR088W, strain abp1, hits give low values 0.969 | locus YDL005C, strain med2, hits give low values 0.963 | locus YDL035C, strain GPR1, hits give low values 0.945 | locus YDL040C, strain nat1, hits give low values 0.972 | locus YDL074C, strain BRE1, hits give low values 1.01 | locus YDL101C, strain DUN1, hits give low values 0.979 | locus YDL185W, strain tfp1, hits give low values 0.973 | locus YDL192W, strain arf1, hits give low values 0.992 | locus YDR001C, strain nth1, hits give low values 0.943 | locus YDR069C, strain doa4, hits give low values 0.931 | locus YDR101C, strain arx1, hits give low values 1.04 | locus YDR137W, strain rgp1, hits give low values 0.938 | locus YDR159W, strain sac3, hits give low values 0.94 | locus YDR162C, strain NBP2, hits give low values 0.985 | locus YDR195W, strain ref2 0.892 | locus YDR297W, strain sur2, hits give low values 0.974 | locus YDR318W, strain mcm21, hits give low values 0.963 | locus YDR334W, strain swr1, hits give low values 0.916 | locus YDR335W, strain msn5, hits give low values 0.958 | locus YDR388W, hits give low values 0.994 | locus YDR392W, strain spt3, hits give low values 1.02 | locus YDR502C, strain sam2, hits give low values 0.995 | locus YEL003W, strain gim4, hits give low values 0.968 | locus YEL037C, strain rad23, hits give low values 0.955 | locus YEL061C, strain CIN8 (second series), hits give low values 0.947 | locus YEL061C, strain CIN8, hits give low values 0.997 | locus YER015W, strain faa2, hits give low values 0.984 | locus YER016W, strain bim1, hits give low values 0.96 | locus YER110C, hits give low values 0.978 | locus YER111C, strain swi4, hits give low values 0.963 | locus YER155C, strain BEM2 (second series), hits give low values 0.974 | locus YER155C, strain BEM2, hits give low values 1 | locus YER167W, strain BCK2, hits give low values 1.01 | locus YFR010W, strain ubp6, hits give low values 0.946 | locus YGL078C, strain dbp3, hits give low values 0.996 | locus YGL086W, strain mad1, hits give low values 1.03 | locus YGL167C, strain pmr1, hits give low values 0.933 | locus YGL173C, strain kem1, hits give low values 0.993 | locus YGL227W, strain vid30, hits give low values 0.938 | locus YGL240W, strain doc1, hits give low values 0.958 | locus YGL248W, strain PDE1, hits give low values 0.965 | locus YGL253W, strain hxk2, hits give low values 0.965 | locus YGR078C, strain PAC10, hits give low values 0.984 | locus YGR135W, strain pre9, hits give low values 0.97 | locus YGR252W, strain gcn5, hits give low values 0.947 | locus YHR013C, strain ard1, hits give low values 0.973 | locus YHR027C, strain rpn1, hits give low values 0.958 | locus YHR030C, strain SLT2, hits give low values 1 and 0.999 | locus YHR079C, strain IRE1 (second series), hits give low values 1 | locus YHR079C, strain IRE1, hits give low values 1.02 | locus YHR094C, strain hxt1, hits give low values 0.969 | locus YHR129C, strain ARP1, hits give low values 0.99 | locus YHR142W, strain chs7, hits give low values 0.958 | locus YHR200W, strain rpn10, hits give low values 0.983 | locus YIL066C, strain RNR3, hits give low values 0.972 | locus YIL073C, strain SPO22, hits give low values 0.969 | locus YIL125W, strain kgd1, hits give low values 0.991 | locus YIR030C, strain dcg1, hits give low values 0.993 | locus YJL092W, strain hpr5, hits give low values 0.967 | locus YJL095W, strain BCK1 (second series), hits give low values 0.967 | locus YJL095W, strain BCK1, hits give low values 0.972 and 1.01 | locus YJL115W, strain asf1, hits give low values 0.948 | locus YJL129C, strain trk1, hits give low values 0.954 | locus YJL134W, strain LCB3, hits give low values 0.99 | locus YJL154C, strain vps35, hits give low values 0.958 | locus YJL164C, strain tpk1, hits give low values 0.995 | locus YJL166W, strain qcr8, hits give low values 0.971 | locus YJL168C, strain set2, hits give low values 0.993 | locus YJL187C, strain SWE1 (second series), hits give low values 0.983 | locus YJR043C, strain POL32, hits give low values 0.972 | locus YJR066W, strain TOR1, hits give low values 0.941 | locus YJR075W, strain HOC1, hits give low values 0.983 | locus YKL009W, strain mrt4, hits give low values 0.978 | locus YKL068W, hits give low values 0.973 | locus YKL085W, strain MDH1 (second series), hits give low values 0.981 | locus YKL085W, strain MDH1, hits give low values 0.981 | locus YKL160W, strain elf1, hits give low values 0.986 | locus YKL190W, strain CNB1, hits give low values 0.992 | locus YKR001C, strain vps1, hits give low values 0.994 | locus YKR026C, strain gcn3, hits give low values 0.946 | locus YKR091W, strain srl3, hits give low values 0.974 | locus YLL001W, strain dnm1, hits give low values 0.963 | locus YLL026W, hits give low values 0.947 | locus YLL041C, strain sdh2, hits give low values 0.959 | locus YLR027C, strain aat2, hits give low values 0.964 | locus YLR039C, strain RIC1, hits give low values 1.07 | locus YLR058C, strain SHM2, hits give low values 0.978 | locus YLR102C, strain apc9, hits give low values 0.986 | locus YLR113W, strain HOG1, hits give low values 1.01 | locus YLR221C, strain rsa3, hits give low values 0.986 | locus YLR258W, strain gsy2, hits give low values 0.971 | locus YLR262C, strain YPT6 (second series), hits give low values 0.961 | locus YLR262C, strain YPT6, hits give low values 1.08 | locus YLR268W, strain sec22, hits give low values 1.03 | locus YLR320W, strain mms22, hits give low values 1.01 | locus YLR330W, strain CHS5, hits give low values 1 | locus YLR342W, strain FKS1 (second series), hits give low values 0.985 | locus YLR342W, strain FKS1, hits give low values 0.974 | locus YLR357W, strain rsc2, hits give low values 0.947 | locus YLR370C, strain arc18, hits give low values 0.954 | locus YLR371W, strain rom2, hits give low values 0.963 | locus YLR384C, strain iki3, hits give low values 0.962 | locus YLR418C, strain cdc73, hits give low values 0.959 | locus YML016C, strain PPZ1, hits give low values 0.996 | locus YML032C, strain rad52, hits give low values 0.952 | locus YML120C, strain ndi1, hits give low values 0.963 | locus YML124C, strain tub3, hits give low values 1.01 | locus YMR058W, strain fet3, hits give low values 0.959 | locus YMR078C, strain ctf18, hits give low values 0.988 | locus YMR125W, strain sto1, hits give low values 0.948 | locus YMR129W, hits give low values 0.972 | locus YMR205C, strain PFK2, hits give low values 0.977 | locus YMR223W, strain ubp8, hits give low values 0.985 | locus YMR231W, strain pep5, hits give low values 0.971 | locus YMR307W, strain GAS1, hits give low values 1.01 | locus YNL067W, strain RPL9B, hits give low values 0.978 | locus YNL071W, strain lat1, hits give low values 0.971 | locus YNL128W, strain TEP1, hits give low values 0.998 | locus YNL183C, strain NPR1, hits give low values 0.936 | locus YNL209W, strain ssb2, hits give low values 0.958 | locus YNL233W, strain BNI4, hits give low values 0.993 | locus YNL248C, strain rpa49, hits give low values 0.973 | locus YNL250W, strain rad50, hits give low values 0.984 | locus YNL271C, strain bni1, hits give low values 0.993 | locus YNL298W, strain CLA4, hits give low values 0.973 | locus YNL307C, strain MCK1, hits give low values 0.988 | locus YNL322C, strain KRE1 (second series), hits give low values 0.949 | locus YNR049C, strain mso1, hits give low values 0.965 | locus YNR052C, strain pop2, hits give low values 0.99 | locus YOL012C, strain htz1 1.9 | locus YOL147C, strain pex11, hits give low values 0.991 | locus YOR001W, strain rrp6, hits give low values 0.962 | locus YOR061W, strain CKA2, hits give low values 0.954 | locus YOR069W, strain VPS5, hits give low values 0.994 | locus YOR070C, strain gyp1, hits give low values 0.977 | locus YOR080W, strain dia2, hits give low values 0.943 | locus YOR083W, strain WHI5, hits give low values 0.987 | locus YOR106W, strain vam3, hits give low values 0.943 | locus YOR136W, strain idh2, hits give low values 0.984 | locus YOR144C, strain elg1, hits give low values 0.986 | locus YOR184W, strain ser1, hits give low values 0.987 | locus YOR231W, strain MKK1, hits give low values 1.03 | locus YOR265W, strain rbl2, hits give low values 0.963 | locus YOR270C, strain vph1, hits give low values 0.94 | locus YOR290C, strain snf2, hits give low values 0.972 | locus YOR316C, strain cot1, hits give low values 0.982 | locus YPL051W, strain arl3, hits give low values 0.956 | locus YPL055C, strain LGE1, hits give low values 0.994 | locus YPL078C, strain atp4, hits give low values 0.952 | locus YPL106C, strain sse1, hits give low values 0.925 | locus YPL240C, strain hsp82, hits give low values 0.972 | locus YPL241C, strain CIN2, hits give low values 1 | locus YPL256C, strain CLN2, hits give low values 1.01 | locus YPR119W, strain clb2, hits give low values 0.996 | locus YPR141C, strain kar3, hits give low values 0.974 | locus YPR163C, strain tif3, hits give low values 0.993 | locus YPR167C, strain met16, hits give low values 0.99 | strain wtn01, hits give low values 1.02
